An excerpt weighted towards active compounds, which were near 19% of everything screened.
HT1080 IDH1KD tx = HT-1080 IDH1 knockdown cell toxicity (counter line); HT-1080 IDH1 knockdown viability, ATP luminescence, 48 h; Potency, µM (doses to about 46.1 µM), for inactives: at the highest dose activity, negative = toxicity, usual class: cytotoxic; actives 2% (n = 360,000);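 further: potency means the concentration at half of the fitted maximal effect; 0% = DMSO wells and -100% = cell-free medium wells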
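Assay cells: HT-1080 with IDH1 knockdown, 750 per well, RPMI/5% FBS. Exposure: 48 h at 37 °C following 2 h pre-incubation. Read: CellTiter-Glo luminescence; fitted concentration-response, curve class assigned.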
ELG1 DNA repair = ELG1-dependent DNA repair inhibition | Potency, µM (doses to about 46.1 µM), for the others: top-dose activity change, negative = inhibition, most hits filed as inhibitors | HEK293T ELG1-luciferase reporter, luminescence, 16 h; DNA damage induced by 5-fluorouridine | AID 504467 | actives 2.3% (n = 330,000); further: potency means the concentration at half of the fitted maximal effect; nearly all actives have a fitted effect of over 55% in size
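Step one: seed 2,000 cells per well. Step two: pin-transfer compound or DMSO alongside 5-fluorouridine. Step three: incubate 16 hr, 37 °C, 5% CO2. Step four: add ONE-Glo, wait 30 min, read luminescence.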
DT40 TDP1 CPT = growth inhibition of DT40 Tdp1-/-;hTDP1 cells with camptothecin (screen for TDP1 inhibitors); chicken DT40 Tdp1-/-;hTDP1 cells + 20 nM CPT, ATP luminescence, 48 h; Potency, µM (doses to about 46.2 µM), for inactives: at the top dose activity change, negative = growth inhibition, hits mostly inhibitors; actives 12% (n = 420,000); further: potency means the concentration at half of the fitted maximal effect; nearly all actives have a fitted effect of over 55% in size
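Chicken DT40 Tdp1-/- cells stably complemented with human TDP1 were seeded at 400 cells/well in medium containing 20 nM camptothecin, exposed to pin-transferred compounds, and grown at 37 °C for at least 48 hr. Viability was read as ATP luminescence.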
IL-1B inflam inh = inflammasome signaling inhibition, IL-1 beta readout; THP-1 LPS/ATP IL-1B secretion, AlphaLISA, 16 h; stronger effect = lower value; activity change, % at 57.5 µM; actives 4.7% (n = 360,000); in the data active means activity change below about -50%; inconclusive means mostly about -30% to -49%
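Secreted IL-1B measured by AlphaLISA bead assay after 16 h compound exposure of THP-1 cells; compounds (final up to 57.5 uM) added 1 h before LPS (250 ng/mL) and ATP (1.25 mM) stimulation; lower signal means less secretion.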
DT40 TDP1 no CPT = qHTS for Inhibitors of human tyrosyl-DNA phosphodiesterase 1 (TDP1): qHTS in cells in absence of CPT. DT40 Tdp1-/- hTDP1 cells, no CPT, ATP luminescence, 48 h. actives 15% (n = 420,000). AID 686978, 2013. Potency, µM (titrated, usually from 46.2 µM), inactives show at the highest dose activity change, negative = growth inhibition, hits mostly inhibitors; further: potency means the concentration at half of the fitted maximal effect; nearly all actives have a fitted effect of over 55% in size
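Chicken DT40 Tdp1-/- cells stably complemented with human TDP1 were seeded at 400 cells/well with DMSO in place of 20 nM camptothecin. After compound pinning, cells grew at least 48 hr at 37 °C; viability read by CellTiter-Glo luminescence.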
HT1080-NT tox = kills 2HG-producing HT-1080-NT fibrosarcoma cells | HT-1080-NT fibrosarcoma viability, CellTiter-Glo ATP luminescence, 48 h | Potency, µM (doses to about 46.1 µM), inactives show at the highest dose activity, negative = less viability, usual class: cytotoxic | actives 1.6% (n = 360,000);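 further: NT is the 2HG producing partner of a matched IDH1 knockdown line; potency means the concentration at half of the fitted maximal effect; 0% = DMSO-treated cells and -100% = media-only wells without cells; nearly all actives have a fitted effect of over 55% in size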
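Read-out is CellTiter-Glo luminescence after 10 minutes at room temperature, following 48 hours' compound treatment of HT-1080-NT cells (750 cells/well, RPMI, 5% FBS, 37 degrees C).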
* hit, by the source's call; ? = inconclusive; / = no result given. Unless noted, the call rests on the fitted dose curve; in most records, active means well fitted curve in the direction sought with a large enough effect; inconclusive means small, poorly fitted or top-dose-only effect, or another doubt; inactive means no such curve, though single readings can be large; an effect the other way counts as inactive or inconclusive. Unless noted, on the % scale 0 is the no-effect control and ±100 the full control effect.

SMILES | HT1080 IDH1KD tx | ELG1 DNA repair | DT40 TDP1 CPT | IL-1B inflam inh | DT40 TDP1 no CPT | HT1080-NT tox
COc1cc(OC)c(OC)cc1C=Cc1ccc2ccccc2n1 | ? | / | 16µM* | -19 | 15µM* | ?
CCn1cc(CN(C)C(=O)CSc2nc(-c3ccco3)cc(C(F)(F)F)n2)c(C)n1 | -24% | / | ? | 8 | 23µM* | -10%
O=C(Nc1cccc(-c2nc3ccccc3s2)c1)c1cccs1 | ? | ? | ? | 0 | ? | ?
CCN(CC)S(=O)(=O)c1ccc(Cl)c(C(=O)NC2CCN(Cc3ccccc3)CC2)c1 | 2% | ? | 16µM* | -9 | 13µM* | -1%
Cc1ccc(C(C)C)cc1S(=O)(=O)NC1CC(C)(C)NC(C)(C)C1 | -15% | -10% | -14% | -3 | ? | ?
CC(Sc1ccc(Cl)cc1)C(=O)NNC(=O)c1ccccc1O (centres undefined) | ? | ? | 16µM* | 163 | 7.3µM* | ?
Cc1cccc(-n2cc(-c3ccccc3)c3c(=O)[nH]cnc32)c1 | -14% | -8% | 0% | -88* | -25% | -8%
CCc1nnc2c(NCCc3ccc(OC)c(OC)c3)nc3ccccc3n12 | 21% | 1% | ? | -4 | 16µM* | ?
Cc1cccc(NC(=O)c2c(C)nn(-c3ccccc3)c2Cl)c1 | -8% | ? | 2% | -10 | -12% | -12%
COc1ccccc1CNC(=O)CN(C)CC(=O)Nc1ccc(F)c(F)c1F | 3% | -19% | 3% | -16 | -3% | 1%
CCN1CCN(C(=O)c2ccc3c(c2)c(C)c(C)n3Cc2ccccc2)CC1 | -22% | -9% | ? | -15 | -43% | -2%
Cc1sc2nc(CN3CCOCC3)nc(Oc3ccc(NC(=O)c4ccco4)cc3)c2c1C | -3% | ? | -13% | ? | -21% | -1%
CCN(CC)CC(=O)c1c[nH]c2ccc(C)cc12 | -6% | 0% | 21µM* | 11 | 23µM* | 1%
CN1c2ccccc2N(C)C1(C)c1cccc2ccccc12 | -3% | 3% | 5.8µM* | 40 | 3.3µM* | 0%
Cc1cc2nc(CCN3CCOCC3)n(S(=O)(=O)c3ccc(C(C)(C)C)cc3)c2cc1C | 3% | 21µM* | 18µM* | 11 | ? | -4%
CC(C)NC(=O)CN1C(=O)c2cccnc2Sc2ccccc21 | / | / | 14% | / | 5% | /
Cc1cccc(NC(=S)NC(C)CCc2ccccc2)c1 (centres undefined) | 0% | -9% | ? | -96* | ? | -10%
Cn1c(SCC(=O)N2CCCCC2)nc2c([nH]c3ccccc32)c1=O | -6% | -3% | ? | 15 | ? | 12%
O=P(O)(O)C(O)(Cc1cnc2ccccn12)P(=O)(O)O | / | / | ? | / | 2% | /
Cc1c(C(C)C)c(=O)n(-c2ccc(S(=O)(=O)N3CCOCC3)cc2)n1C | -10% | 3% | 0% | 27 | -19% | -3%
CCC(C)c1ccccc1OCCCN(C)Cc1ccccc1 (centres undefined) | ? | -7% | ? | -19 | ? | -15%
CC1(C(=O)NS(=O)(=O)c2ccc(Cl)s2)CCN1C(=O)C1(c2ccccc2)CCCC1 (centres undefined) | 5% | / | ? | 9 | ? | -3%
Cc1nc(CN(C)C(=O)c2cc(COc3ccc4ncccc4c3)on2)cs1 | ? | ? | 5.8µM* | -22 | 5.8µM* | 4.1µM*
CN(c1ccc(F)cc1)S(=O)(=O)c1ccc(Cl)c(C(=O)NCC2(N3CCOCC3)CCCCC2)c1 | -5% | / | 7.3µM* | ? | 7.3µM* | 0%
CCn1nc(C)c(CCN(C)C(=O)Nc2cc(Cl)ccc2C)c1C | / | / | -3% | / | ? | /
SMILES | HT1080 IDH1KD tx | ELG1 DNA repair | DT40 TDP1 CPT | IL-1B inflam inh | DT40 TDP1 no CPT | HT1080-NT tox
COCCNc1nc(-c2cc(C)c(C)cc2C)cs1 | 0% | ? | ? | 5 | ? | 0%
CCOC(=O)C1CCN(C(=O)c2sc3nc(-c4ccccc4)cn3c2C)CC1 | -3% | ? | ? | 10 | 18µM* | 2%
O=[N+]([O-])c1ccc2nc(-c3ccncc3)[nH]c2c1 | -2% | ? | ? | 51 | ? | 3%
Cc1c(C(=O)NCc2cccs2)oc2ccc(S(=O)(=O)N3CCOCC3)cc12 | -11% | 10µM* | -24% | ? | ? | 3%
COc1ccc(-c2noc(N3CCCC(C(=O)Nc4cc(F)ccc4F)C3)n2)cc1 (centres undefined) | 1% | -3% | ? | 0 | 18µM* | -1%
N=C(N)c1ccc(N=Nc2c(O)ccc3c2[nH]c2ccccc23)cc1 | -21% | / | 21µM* | -97* | 7.3µM* | -8%
COc1ccc(/C=C(/C#N)C(=O)NC2CCCCC2)cc1Br | 14% | 17% | ? | -14 | ? | 17%
COc1ccc(N(C(=O)c2snc(C(N)=O)c2N)C(C(=O)NCc2ccccc2)c2ccc(O)cc2)cc1OC (centres undefined) | -3% | 3% | -2% | 28 | ? | -3%
COc1ccccc1N1CCN(CCCCOc2cccc3ccccc23)CC1 | 16µM* | ? | 18µM* | -57* | 9.2µM* | ?
O=C(Nc1ccc2c(c1)OCO2)c1cc(C2CCCN(C(=O)C3CCCCC3)C2)on1 (centres undefined) | ? | / | 23µM* | -22 | ? | -26%
CCCc1cc(=O)oc2c(C)c(O[C@@H]3O[C@H](CO)[C@@H](O)[C@H](O)[C@H]3O)ccc12 | -9% | ? | ? | -11 | 7.3µM* | -13%
COc1ccc(OC)c(S(=O)(=O)N2CCCC(C(=O)NC3CC3)C2)c1 (centres undefined) | 14% | / | ? | 4 | ? | 13%
O=C(CCN1C(=O)c2ccccc2S1(=O)=O)Nc1ccccc1O | 3% | -7% | 4% | 13 | -3% | 14%
CCCc1nc2ccc(NC(C)=O)cc2c(=O)n1Cc1ccc(Cl)cc1 | -6% | ? | ? | ? | 23µM* | -10%

Screens deposited in PubChem by National Center for Advancing Translational Sciences (NCATS).
